Test results reported in the supplement of paper PMC3334620.
Over roughly 33,000 sequences, “E-score (-0.5 to 0.5)” has its median near -0.054; the highest 2% begin near 0.39. The sample holds the highest values, similar sequences and a random draw of the others, so the mix is not that of the screen.

Biological target: Ylr278c (UniProt Q05854)
Assay: PBM E-score (8-mer binding enrichment) (E-score (-0.5 to 0.5)); higher = stronger / more preferred TF binding
Details: protein concentration: 200 nM; construct: GST-DNA-binding domain
Method in brief: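 Detection of bound protein used fluorescent anti-GST, with scans normalised by masliner. The proteins were GST-tagged yeast transcription factors applied at about 100-200 nM to universal all-10-mer Agilent arrays made double-stranded by primer extension. Each ungapped eight-base word, pooled with its reverse complement, was scored with an E-score from the Universal PBM Analysis Suite.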

Sequence of UniProt Q05854 (Q05854 whole entry): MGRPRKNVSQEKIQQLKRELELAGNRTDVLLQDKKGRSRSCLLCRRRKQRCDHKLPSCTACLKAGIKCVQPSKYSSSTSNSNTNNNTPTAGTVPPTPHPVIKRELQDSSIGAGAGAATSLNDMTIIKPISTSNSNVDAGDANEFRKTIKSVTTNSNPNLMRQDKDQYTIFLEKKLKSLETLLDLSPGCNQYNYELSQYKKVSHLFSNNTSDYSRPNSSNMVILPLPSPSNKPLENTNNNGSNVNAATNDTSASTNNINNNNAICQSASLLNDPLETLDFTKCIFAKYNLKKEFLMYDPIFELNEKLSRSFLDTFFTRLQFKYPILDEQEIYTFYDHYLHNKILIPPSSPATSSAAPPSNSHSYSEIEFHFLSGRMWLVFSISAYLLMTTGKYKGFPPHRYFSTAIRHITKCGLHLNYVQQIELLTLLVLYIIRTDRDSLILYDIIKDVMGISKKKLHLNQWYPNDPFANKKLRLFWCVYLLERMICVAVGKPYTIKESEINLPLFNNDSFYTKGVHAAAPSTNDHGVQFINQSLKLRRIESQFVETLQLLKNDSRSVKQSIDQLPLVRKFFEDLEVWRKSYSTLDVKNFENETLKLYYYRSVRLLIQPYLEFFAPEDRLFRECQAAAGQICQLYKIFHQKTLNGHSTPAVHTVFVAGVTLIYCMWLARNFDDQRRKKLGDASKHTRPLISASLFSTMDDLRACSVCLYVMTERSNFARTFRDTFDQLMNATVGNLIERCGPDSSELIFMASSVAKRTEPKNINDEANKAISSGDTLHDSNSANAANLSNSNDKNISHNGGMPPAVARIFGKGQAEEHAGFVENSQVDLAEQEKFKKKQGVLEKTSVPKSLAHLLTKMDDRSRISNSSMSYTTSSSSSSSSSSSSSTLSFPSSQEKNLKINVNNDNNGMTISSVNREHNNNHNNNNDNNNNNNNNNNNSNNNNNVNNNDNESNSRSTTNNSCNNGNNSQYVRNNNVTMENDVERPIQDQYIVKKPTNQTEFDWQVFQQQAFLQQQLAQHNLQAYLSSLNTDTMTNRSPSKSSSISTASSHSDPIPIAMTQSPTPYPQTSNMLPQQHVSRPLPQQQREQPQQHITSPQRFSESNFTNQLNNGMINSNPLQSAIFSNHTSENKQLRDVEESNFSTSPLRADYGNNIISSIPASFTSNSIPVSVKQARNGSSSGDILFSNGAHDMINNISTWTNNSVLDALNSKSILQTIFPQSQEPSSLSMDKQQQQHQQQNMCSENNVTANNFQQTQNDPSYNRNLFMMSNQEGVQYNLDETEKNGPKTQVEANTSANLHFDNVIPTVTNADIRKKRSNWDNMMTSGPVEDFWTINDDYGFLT

Row | Sequence | PBM E-score
1 | AGGTAACG | -0.0647
2 | CATCCTTC | -0.0925
3 | CCCCGGTA | 0.329
4 | AGTCTTTG | -0.289
5 | ATTCCCCG | 0.375
6 | GCCCGGGA | 0.341
7 | AATCTTGA | -0.172
8 | TTAACCAA | -0.136
9 | CGGCGGCC | 0.322
10 | GAACCAGC | -0.126
11 | ACATTGGT | -0.1
12 | GATTCCAA | -0.116
13 | CCGCCGGC | 0.41
14 | CTTTCGGA | 0.451
15 | TCGGAGCA | 0.455
16 | GACAATGC | 0.0317
17 | CAACCCCG | 0.397
18 | CTCAGGAG | -0.171
19 | AAGGTCCA | -0.124
20 | CAGAATGG | -0.0518
21 | ACTCCAGG | 0.00347
22 | GCTCCGCC | 0.382
23 | CCTCCAAG | -0.202
24 | AGGAGCCG | -0.0181
25 | CTCTCGGA | 0.405
26 | CGTTTTGA | -0.142

Row | Sequence | PBM E-score
27 | CCATCAGC | -0.0147
28 | ACGGCGGC | 0.167
29 | AACCGGAA | 0.391
30 | ATTTCCGG | 0.475
31 | GTTCCGGA | 0.45
32 | CGGACTTA | 0.452
33 | CGAGATCA | 0.013
34 | AGAAGAGG | -0.194
35 | AGAGATTG | -0.112
36 | ATTCGCTC | 0.0759
37 | ATCTCCCC | -0.00596
38 | CTTCCGAA | 0.371
39 | CTGAGGAC | 0.0445
40 | GGCGGATA | 0.293
41 | ATCAAAAA | 0.0906
42 | CTACGGCC | 0.123
43 | CATCGGTA | 0.261
44 | CGAGAACG | 0.232
45 | ATTGTAGG | -0.0526
46 | CGTTTAAC | -0.174
47 | AATTTCCC | 0.114
48 | CCGGAGCG | 0.458
49 | CAATTCCA | -0.0617
50 | CGGAAATA | 0.451
51 | ATCACTGC | -0.0314
52 | ACGATGCA | -0.0494

Row | Sequence | PBM E-score
53 | AACTCCGC | 0.49
54 | CCTACAGA | -0.256
55 | AGGAGCTC | -0.122
56 | AAAGTCCT | 0.226
57 | TCGGGTCA | 0.232
58 | CGGGAGCC | 0.0673
59 | GACTCCGC | 0.426
60 | CCCGGCGC | 0.338
61 | AATGAACG | -0.131
62 | GAGCATTA | -0.111
63 | TAGTCCAA | -0.0998
64 | CGAATCCA | -0.0549
65 | CCTTCGGA | 0.424
66 | CTGCGACA | 0.094
67 | CGGATCCG | 0.438
68 | AATCCAGT | 0.108
69 | TCCGACGA | 0.397
70 | GGAACTCC | 0.393
71 | AAGCCGTG | 0.00789
72 | AACGGACA | 0.321
73 | CGCCGAGA | 0.304
74 | CCCGGCCA | 0.267
75 | CTAGGCAA | -0.0858
76 | CGGCCGGA | 0.424
77 | CAACACCG | 0.212
78 | AGCACCGC | 0.121

Row | Sequence | PBM E-score
79 | AATACCGT | 0.211
80 | CGGACGAA | 0.332
81 | CTCCGGGA | 0.468
82 | ACGAGTCG | -0.159
83 | AGGACTCC | 0.0662
84 | GTACAACA | 0.014
85 | CCTCCAGC | -0.37
86 | GTGGGTGA | 0.0373
87 | ACGATTTA | 0.0466
88 | GTCACGAA | -0.0546
89 | ATCTGAAA | -0.039
90 | AACAGTTC | -0.0219
91 | CCCCGGTC | 0.368
92 | ATGCCGCG | 0.304
93 | AGTCGGAA | 0.408
94 | GGGGATTA | 0.175
95 | AATGGGTG | -0.0286
96 | CTCAGGAC | -0.159
97 | CAACTTAG | 0.0176
98 | CCGGTCCG | 0.45
99 | GTACTGCA | -0.0765
100 | AGGAGGAA | -0.165
101 | GCGGACCC | 0.354
102 | AGGAGAAC | -0.00067
103 | AGTCAACC | -0.0996
104 | AAGGGCTA | -0.124

Row | Sequence | PBM E-score
105 | CTGGAGTC | -0.0908
106 | AGGATCCG | 0.226
107 | CCAGGTCA | -0.253
108 | ACGGAGCA | 0.344
109 | CATCGGAC | 0.424
110 | CTATAAAG | 0.0306
111 | CTATAGAC | -0.167
112 | GTTCGGGA | 0.277
113 | GAGGGAAA | -0.26
114 | AACAACAC | -0.0906
115 | GGACCAAA | 0.187
116 | GATCCGTA | 0.158
117 | GCCGGTAA | 0.341
118 | CCCGGGGA | 0.358
119 | ACGCCGGA | 0.432
120 | AGCGGAGA | 0.394
121 | CTTTTGCC | 0.093
122 | GCCCGGCA | 0.255
123 | TCGGCGAA | 0.372
124 | GGACCGGA | 0.442
125 | CACGCCGA | 0.211
126 | ACTGTCAG | -0.147
127 | AGGAGTAG | -0.00627
128 | GCAACACC | 0.113
129 | AAAGCCTT | -0.162
130 | ATCCGGAA | 0.432

Row | Sequence | PBM E-score
131 | AAGCTCCC | -0.139
132 | CACTCCCA | -0.106
133 | AAGGCCGT | 0.142
134 | CGCCGATA | 0.37
135 | CTCCGGCA | 0.469
136 | GTCTTACA | -0.252
137 | CATCCGCA | 0.191
138 | AGGACAAC | -0.163
139 | ATTGCATC | -0.105
140 | CCCCTGAA | -0.144
141 | GTCCGCAC | 0.308
142 | AAGGCCGC | 0.188
143 | AGGAGTGC | -0.139
144 | GACTCCAA | -0.221
145 | CGAGTCCG | 0.391
146 | ACCTCCGT | 0.383
147 | AACGCGGA | 0.397
148 | CCGGACGA | 0.406
149 | TGTCCAAA | -0.0727
150 | GGGGAGAC | 0.0986
151 | GCTGAACA | -0.153
152 | ATCCCGTC | 0.231
153 | GAAAGTAA | -0.0679
154 | GATTTCTA | 0.238
155 | CCGCGGGA | 0.393
156 | CAGTGGCG | 0.0163

Row | Sequence | PBM E-score
157 | AGTTCATA | -0.0477
158 | CACCGAAC | 0.102
159 | ACCCCGAC | 0.39
160 | ATCCCGAG | 0.308
161 | AGGAAATC | 0.178
162 | ACCGCCGC | 0.235
163 | GAGCACGC | -0.106
164 | GGTTCGCA | 0.0401
165 | CCGGACCG | 0.426
166 | CAAAAAGG | -0.203
167 | CCTCCGGA | 0.467
168 | CTAAAGAC | -0.12
169 | CTCCGTCC | 0.449
170 | AGGATGTC | -0.0871
171 | CCCCGACC | 0.28
172 | GTGTACGA | -0.00044
173 | CGGGAATA | 0.374
174 | AAGCCTCC | 0.0849
175 | ATAGACCG | 0.0141
176 | CGGATATA | 0.393
177 | ATCCTCCG | 0.431
